Screens (PubChem BioAssay)
In the library only some 21% were active in any assay of this set; here they are far more common.
Shiga inhibitor: inhibitors of Shiga toxin in Vero cells; Vero cells, Shiga toxin protein synthesis inhibition reporter; inhibition, % at 38.7 µM; 9.2% of 290,000 active; AID 2315; in the data active means inhibition mostly above about 28%, no sharp cut-off; inactive means mostly below about 43%
CHX counter: affects cycloheximide protein synthesis inhibition readout, counter-screen; max response, %; 12% of 300,000 active; AID 2314; cell reporter, cycloheximide protein synthesis inhibition counterscreen; in the data active means max response mostly above about 13%, no sharp cut-off; inactive means mostly below about 14%; further: read at 38.3 µM for the half of the compounds with a filed dose
Pf growth 96h: P. falciparum growth inhibition at 96 hours; P. falciparum luciferase reporter growth, 96 h; Potency, µM (series often up to 28.7 µM), hits mostly inhibitors; 6.9% of 320,000 active; AID 504834
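Luminescence readout: decreased luciferase signal marks inhibited growth of reporter-expressing P. falciparum in infected red cells (2% hematocrit, 0.05% parasitemia final), exposed to compound two generations (96 h, 37 C, 5% CO2).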
AMA1-RON2 inh: AMA1-RON2 (P. falciparum) interaction inhibition; AlphaScreen AMA1-biotinylated RON2 peptide binding; Potency, µM (doses to about 58.2 µM), usual class: inhibitors; 0.2% of 360,000 active; further: nearly all actives have a fitted effect of over 45% in size
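AMA1 (3D7) with his tag at 25 nM final met compounds first, then biotinylated RON2 peptide at 25 nM; detection used donor plus acceptor beads, 10 µg/mL apiece, read by AlphaScreen after 30 min at room temperature.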
HCV inh: blocks hepatitis C virus; 3.4% of 340,000 active; Huh7.5.1 HCVcc-Cre infection, luciferase reporter, 44 h; Potency, µM (titrated, usually from 41.8 µM), usual class: inhibitors
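Infectious HCV cell culture screen: compound-treated cells (1,000/well, pre-plated 4 h) are infected with HCVcc-Cre at roughly 0.5 moi and grown 44 h. Infection is quantified by luciferase signal after 15 min substrate incubation at room temperature.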
Pf growth 48h: inhibits P. falciparum growth in the first generation, 48 h | 5.9% of 310,000 active | AID 504832 | Potency, µM (titrated, usually from 28.7 µM), actives largely listed as inhibitors | P. falciparum luciferase growth in erythrocytes, 48 h
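Compounds are pin-transferred into medium, infected erythrocytes (2% hematocrit, 0.1% parasitemia final) are added, and plates sit one parasite generation at 37 C in 5% CO2. Detection reagent is then added and luminescence measured.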
Of the large screens only hits and unclear results are named; the others gave an inactive call. Unless noted, the call rests on the fitted dose curve; in most records, active means well fitted curve in the direction sought with a large enough effect; inconclusive means small, poorly fitted or top-dose-only effect, or another doubt; inactive means no such curve, though single readings can be large; an effect the other way counts as inactive or inconclusive.

CS(=O)(=O)c1cccc(NC(=O)c2ccc(Cl)c(Cl)c2)c1	Shiga inhibitor 54, Pf growth 96h inconclusive, HCV inh inconclusive
CN1CCN(c2ccc(NC(=O)c3ccc(-c4ccc(Br)cc4)o3)cc2)CC1	AMA1-RON2 inh inconclusive, HCV inh 10µM, Pf growth 48h 10.4µM
CNc1ncc(C(=O)c2ccc(F)cc2)s1	Shiga inhibitor 67, CHX counter 43
CCC(=O)Nc1cc2nn(-c3ccc(OC)cc3)nc2cc1C	Shiga inhibitor 90, CHX counter 52 (no result: Pf growth 96h)
CCOc1ccc(NC(=O)c2ccc(-c3csc(C)n3)cc2)cc1	HCV inh inconclusive
CC[C@H](C)[C@H]1CNC(=S)N1CC1CCN(CC)CC1	none (no result: Shiga inhibitor, CHX counter, Pf growth 96h, HCV inh, Pf growth 48h)
CSc1nncc(/C(C)=N\Nc2ccccc2C)n1	Pf growth 96h inconclusive (no result: Pf growth 48h)
CC1(C)CC(NS(=O)(=O)c2ccc(S(N)(=O)=O)cc2)CC(C)(C)N1	none (no result: AMA1-RON2 inh, HCV inh)
C=CCn1c(SCC(=O)Nc2cccnc2Cl)nnc1-c1ccc(C(C)(C)C)cc1	CHX counter 13, Pf growth 96h inconclusive
COc1ccc(N/N=C(/C)c2cnnc(-c3ccccc3)n2)cc1	Pf growth 96h 0.37µM, Pf growth 48h inconclusive
O=C(CSc1nnc(-c2ccc(O)cc2)o1)Nc1ccccc1Br	Shiga inhibitor 75.7, CHX counter 28.1, Pf growth 96h inconclusive
COc1ccc(OC)c2[nH]c(C(=O)N/N=C/c3ccccc3O)cc12	Pf growth 96h inconclusive, HCV inh 3.16µM (no result: Pf growth 48h)
COc1ccc(S(=O)(=O)N2CCN(CC(O)COc3ccc(CC#N)cc3)CC2)cc1OC (configuration not stated)	Pf growth 96h inconclusive
COCCn1cnc2cc(C)c(C)cc21	none
O=C(NCc1ccccn1)/C(=C/c1ccco1)NC(=O)c1ccccc1	Pf growth 96h inconclusive
COc1cc(OC)cc(C(=O)NC(C(=O)Nc2ccc3c(c2)OCO3)C(C)C)c1 (configuration not stated)	HCV inh inconclusive, Pf growth 48h inconclusive (no result: Shiga inhibitor, CHX counter)
O=C(Nc1ccc(OC(F)(F)F)cc1)c1ccc2nc[nH]c2c1	CHX counter 33 (no result: Shiga inhibitor)
Cc1noc(C)c1COc1ccccc1C(=O)NCc1ccco1	Pf growth 96h inconclusive, Pf growth 48h inconclusive (no result: Shiga inhibitor, CHX counter)
CCOc1ccc(NC(=S)N(CCOC)C(C)c2ccco2)cc1 (configuration not stated)	Pf growth 96h inconclusive
CN(C)S(=O)(=O)N1CCC(Oc2cccc(C(=O)NCCC3=CCCCC3)c2)CC1	Shiga inhibitor 63, CHX counter 24, Pf growth 48h inconclusive (no result: HCV inh)
CC(C(N)=O)N1C(=O)NC2(CCCc3ccccc32)C1=O (configuration not stated)	none
COc1ccc(CCNC(=O)C(=O)NCC2OCCN2S(=O)(=O)c2ccc(OC)cc2)cc1 (configuration not stated)	Pf growth 96h inconclusive, HCV inh inconclusive
CCOc1ccccc1-n1c(SC(C)C(=O)NCC2CCCO2)nc2ccccc2c1=O (configuration not stated)	Pf growth 96h inconclusive, Pf growth 48h inconclusive (no result: Shiga inhibitor, CHX counter)
Cc1occc1C(=O)NC1CCCN(Cc2ccc(Cl)cc2)C1 (configuration not stated)	HCV inh inconclusive
O=C(CSc1ccccc1)NC1CC1	none (no result: Shiga inhibitor, CHX counter, Pf growth 96h, HCV inh, Pf growth 48h)
N#CCCN(C(=O)COC(=O)CCc1nc2ccccc2c(=O)[nH]1)c1ccc(F)cc1	none (no result: Shiga inhibitor, CHX counter)
O=C(Nc1cccc2ccccc12)c1ccc([N+](=O)[O-])s1	Pf growth 96h 5.2µM, HCV inh inconclusive, Pf growth 48h 12µM
Cc1ccc(-c2cc(N)n(-c3ccc(C)cc3)n2)cc1	Shiga inhibitor 57, CHX counter 31
CCOc1ccc2nc(N3CCC(C(=O)Nc4ccc(Br)cc4F)CC3)sc2c1	Shiga inhibitor 172.7, CHX counter 35.3 (no result: Pf growth 96h, AMA1-RON2 inh, HCV inh, Pf growth 48h)
CNC(=S)Nc1cc(C(=O)N2CCCC2)ccc1N1CCCC1	Pf growth 96h 5.22µM
O=C(COC(=O)c1ccc(Cl)c(S(=O)(=O)N2CCCCCC2)c1)Nc1ccccc1	Shiga inhibitor 56, CHX counter 35
O=C(NCCC1=CCCCC1)c1[nH]c(C(F)(F)F)nc1-c1ccccc1	none (no result: Shiga inhibitor, CHX counter, Pf growth 96h, HCV inh, Pf growth 48h)
Cc1ccc(-n2c(O)c(/C=N/Nc3ccc(S(=O)(=O)N4CCOCC4)cc3[N+](=O)[O-])c3ccccc3c2=O)c(C)c1	Pf growth 96h 2.94µM, HCV inh 11.2µM, Pf growth 48h 10.4µM
COc1ccccc1N(C)S(=O)(=O)c1ccc(C(=O)N(C)Cc2cccc(F)c2)cc1	none (no result: Shiga inhibitor, CHX counter, Pf growth 96h, HCV inh, Pf growth 48h)
COc1cccc(C2CCCN2Cc2nc(-c3sccc3C)oc2C)c1 (configuration not stated)	Pf growth 48h inconclusive
CCOC(=O)CC(=O)CSc1nc2c(C)c(C)ccc2cc1C	none (no result: Pf growth 48h)
CC(=O)N1CCOc2ccc(S(=O)(=O)NCC3CCC(C(=O)Nc4ncccc4C)CC3)cc21 (configuration not stated)	Pf growth 96h inconclusive
COc1ccc(OC)c(-c2cc(C(=O)Nc3c(C)nn(Cc4ccccc4C)c3C)no2)c1	HCV inh 3.2µM, Pf growth 48h 5.2µM
Cc1ccc(S(=O)(=O)Nc2cc(=O)[nH]c(SCC(=O)Nc3cccc(C)c3)n2)cc1	Pf growth 48h 1.9µM
O=C(Nc1ccc(N2CCOCC2)c(Cl)c1)c1cc2ccccc2o1	Shiga inhibitor 71, CHX counter 39, HCV inh inconclusive
CN(C)/C=N/c1c(C(=O)NCc2ccccc2)nnn1Cc1ccccc1	Pf growth 48h 2.62µM
COc1cc(C(CCN2CCCCC2)c2c(OC)cc(OC)c3c2OC(=O)CC3c2ccc(N(C)C)cc2)cc(OC)c1OC (configuration not stated)	none (no result: Pf growth 96h, AMA1-RON2 inh, HCV inh, Pf growth 48h)
Cc1ccc(-c2nc(N(C)C3CCN(C)CC3)c3ccccc3n2)cc1	Pf growth 96h 6.57µM, HCV inh inconclusive (no result: Pf growth 48h)
Nc1nonc1C(=O)NCCNCc1ccccc1OCc1ccccc1F	none
Cc1ccccc1-c1cc2nc(Oc3cccc4ccccc34)n(C)c(=O)c2s1	none (no result: Shiga inhibitor, CHX counter, Pf growth 96h, HCV inh, Pf growth 48h)
O=C1C2C3C=CC(C3)C2C(=O)N1/N=C/c1ccc(-c2ccccc2[N+](=O)[O-])o1 (configuration not stated)	Shiga inhibitor 66, CHX counter 32
CN(Cc1ccccc1)C(=O)c1csc([C@@H]2C[C@H](O)[C@@H](CO)O2)n1	none (no result: Shiga inhibitor, CHX counter, Pf growth 96h, HCV inh, Pf growth 48h)
COc1ccc(OC)c2c1C(=O)C(Cl)=C(Cl)C2=O	CHX counter 15, HCV inh inconclusive
Cc1cccn2c(=O)c3cc(C(=O)NC4CCCC4)c(=N)n(C4CCCCC4)c3nc12	Pf growth 96h inconclusive
COc1ccc(Cl)cc1C(=O)NCC(=O)OCc1ccccc1	none (no result: Shiga inhibitor, CHX counter)
